# From ChEMBL document CHEMBL1961873, “Compounds: GSK PKIS; Assays: Nanosyn kinase panel” (2012)
# What was measured:
# [1] = target: Sphingosine kinase 1 (Homo sapiens) (UniProt Q9NYA1); conditions: at 1 µM;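 also: mean SPHK1 inhibition value reported from the GSK PKIS kinase panel screen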
# [2] = target: T1, Sphingosine kinase 2 (Homo sapiens) (UniProt Q9NRA0); conditions: at 0.1 µM
# T1 sequence (whole entry): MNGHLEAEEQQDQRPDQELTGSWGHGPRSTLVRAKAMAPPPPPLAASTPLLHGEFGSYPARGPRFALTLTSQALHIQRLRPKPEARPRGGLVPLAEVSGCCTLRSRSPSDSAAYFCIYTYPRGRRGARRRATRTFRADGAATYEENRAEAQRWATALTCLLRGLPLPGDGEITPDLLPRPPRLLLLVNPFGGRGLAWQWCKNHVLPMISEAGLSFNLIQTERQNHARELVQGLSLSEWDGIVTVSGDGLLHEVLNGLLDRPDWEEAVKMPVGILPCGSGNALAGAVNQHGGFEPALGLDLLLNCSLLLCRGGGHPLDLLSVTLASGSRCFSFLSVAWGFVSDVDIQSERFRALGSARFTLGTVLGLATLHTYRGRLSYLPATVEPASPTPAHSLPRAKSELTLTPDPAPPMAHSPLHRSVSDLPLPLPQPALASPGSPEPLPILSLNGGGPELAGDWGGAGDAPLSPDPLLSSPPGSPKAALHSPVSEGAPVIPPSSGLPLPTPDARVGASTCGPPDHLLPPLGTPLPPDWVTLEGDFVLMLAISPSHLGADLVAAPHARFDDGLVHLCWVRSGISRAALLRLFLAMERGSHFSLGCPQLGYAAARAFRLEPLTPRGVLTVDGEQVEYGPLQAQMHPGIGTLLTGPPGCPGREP
# [3] = target: T1, Sphingosine kinase 2 (Homo sapiens); conditions: at 1 µM
# [4] = target: Casein kinase II subunit alpha (Homo sapiens) (UniProt P68400); conditions: at 0.1 µM
# Chain of Casein kinase II subunit alpha (Homo sapiens) (P68400 whole entry, looked up): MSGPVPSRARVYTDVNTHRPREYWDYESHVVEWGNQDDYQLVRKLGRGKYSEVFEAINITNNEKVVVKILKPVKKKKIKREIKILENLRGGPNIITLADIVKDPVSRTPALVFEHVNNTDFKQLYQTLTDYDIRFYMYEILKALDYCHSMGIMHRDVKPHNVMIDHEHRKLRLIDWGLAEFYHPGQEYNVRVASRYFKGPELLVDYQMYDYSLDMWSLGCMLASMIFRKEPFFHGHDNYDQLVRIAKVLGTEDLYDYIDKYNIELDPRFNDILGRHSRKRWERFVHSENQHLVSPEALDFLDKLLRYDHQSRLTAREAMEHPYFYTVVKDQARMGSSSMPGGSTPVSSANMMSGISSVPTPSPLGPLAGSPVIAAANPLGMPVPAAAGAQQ
# [5] = target: Casein kinase II subunit alpha (Homo sapiens) (UniProt P68400); conditions: at 1 µM
# [6] = target: T2, Inhibitor of nuclear factor kappa-B kinase subunit alpha (Homo sapiens) (UniProt O15111); conditions: at 0.1 µM
# T2 sequence (whole entry): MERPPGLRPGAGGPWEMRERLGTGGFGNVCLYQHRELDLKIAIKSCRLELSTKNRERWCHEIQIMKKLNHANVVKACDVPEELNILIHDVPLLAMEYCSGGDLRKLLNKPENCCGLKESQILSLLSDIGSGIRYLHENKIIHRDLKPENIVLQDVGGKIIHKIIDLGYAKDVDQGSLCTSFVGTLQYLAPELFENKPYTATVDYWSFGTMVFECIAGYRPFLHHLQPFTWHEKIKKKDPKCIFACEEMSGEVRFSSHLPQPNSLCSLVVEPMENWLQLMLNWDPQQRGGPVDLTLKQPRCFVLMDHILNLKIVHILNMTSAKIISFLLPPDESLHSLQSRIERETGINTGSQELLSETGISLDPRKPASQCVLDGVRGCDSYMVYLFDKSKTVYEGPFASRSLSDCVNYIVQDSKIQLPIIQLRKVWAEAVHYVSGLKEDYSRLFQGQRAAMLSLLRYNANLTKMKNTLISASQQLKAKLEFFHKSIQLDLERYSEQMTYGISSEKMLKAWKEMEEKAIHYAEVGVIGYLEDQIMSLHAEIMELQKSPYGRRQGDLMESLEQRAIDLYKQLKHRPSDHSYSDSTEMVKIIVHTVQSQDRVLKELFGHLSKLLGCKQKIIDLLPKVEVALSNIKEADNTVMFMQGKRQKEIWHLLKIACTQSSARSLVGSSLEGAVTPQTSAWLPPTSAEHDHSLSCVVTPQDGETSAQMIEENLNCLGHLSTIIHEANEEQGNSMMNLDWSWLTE
# [7] = target: T2, Inhibitor of nuclear factor kappa-B kinase subunit alpha (Homo sapiens); conditions: at 1 µM
# [8] = target: T3, Inhibitor of nuclear factor kappa-B kinase subunit beta (Homo sapiens) (UniProt O14920); conditions: at 0.1 µM
# T3 sequence (whole entry): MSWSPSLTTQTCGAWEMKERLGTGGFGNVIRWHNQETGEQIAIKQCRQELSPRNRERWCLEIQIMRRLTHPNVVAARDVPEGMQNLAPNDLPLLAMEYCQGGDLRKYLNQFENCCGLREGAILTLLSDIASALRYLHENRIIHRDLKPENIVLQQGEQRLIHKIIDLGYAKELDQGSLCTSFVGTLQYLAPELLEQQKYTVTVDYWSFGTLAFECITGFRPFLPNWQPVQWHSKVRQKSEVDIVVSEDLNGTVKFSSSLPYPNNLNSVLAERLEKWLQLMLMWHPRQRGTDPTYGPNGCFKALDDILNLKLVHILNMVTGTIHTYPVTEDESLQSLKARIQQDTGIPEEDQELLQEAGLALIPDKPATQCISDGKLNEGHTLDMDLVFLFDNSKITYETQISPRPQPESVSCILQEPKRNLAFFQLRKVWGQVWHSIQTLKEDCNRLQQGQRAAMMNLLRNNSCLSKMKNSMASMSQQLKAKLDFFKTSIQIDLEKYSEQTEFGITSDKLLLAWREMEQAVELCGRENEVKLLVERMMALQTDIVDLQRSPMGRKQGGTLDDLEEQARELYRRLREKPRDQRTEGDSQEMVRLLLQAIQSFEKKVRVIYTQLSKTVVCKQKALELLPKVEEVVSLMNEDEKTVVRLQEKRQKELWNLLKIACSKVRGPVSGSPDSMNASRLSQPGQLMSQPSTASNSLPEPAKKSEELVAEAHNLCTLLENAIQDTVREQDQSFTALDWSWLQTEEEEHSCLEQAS
# [9] = target: T3, Inhibitor of nuclear factor kappa-B kinase subunit beta (Homo sapiens); conditions: at 1 µM
# [10] = target: T4, Inhibitor of nuclear factor kappa-B kinase subunit epsilon (Homo sapiens) (UniProt Q14164); conditions: at 0.1 µM;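 also: mean inhibition of IKKε reported, from the GSK PKIS dataset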
# T4 sequence (whole entry): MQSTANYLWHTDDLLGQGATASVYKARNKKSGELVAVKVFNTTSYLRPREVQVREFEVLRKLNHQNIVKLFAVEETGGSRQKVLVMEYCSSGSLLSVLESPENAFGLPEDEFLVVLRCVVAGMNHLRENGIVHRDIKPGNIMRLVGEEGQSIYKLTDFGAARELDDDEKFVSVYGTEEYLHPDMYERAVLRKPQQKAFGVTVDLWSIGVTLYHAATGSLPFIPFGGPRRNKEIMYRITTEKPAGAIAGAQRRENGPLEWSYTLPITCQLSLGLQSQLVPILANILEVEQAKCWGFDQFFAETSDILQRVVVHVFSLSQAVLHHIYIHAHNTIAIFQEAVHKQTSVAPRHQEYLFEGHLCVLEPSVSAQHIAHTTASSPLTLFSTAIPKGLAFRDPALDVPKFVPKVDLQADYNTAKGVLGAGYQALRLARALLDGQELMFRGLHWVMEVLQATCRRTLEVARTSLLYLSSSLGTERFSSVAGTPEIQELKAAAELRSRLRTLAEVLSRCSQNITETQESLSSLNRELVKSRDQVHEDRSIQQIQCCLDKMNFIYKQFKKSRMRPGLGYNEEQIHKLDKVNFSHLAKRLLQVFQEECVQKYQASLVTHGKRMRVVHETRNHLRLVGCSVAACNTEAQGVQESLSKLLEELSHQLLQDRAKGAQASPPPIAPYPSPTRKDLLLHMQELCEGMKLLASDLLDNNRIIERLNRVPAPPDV
# [11] = target: T5, Serine/threonine-protein kinase Nek1 (Homo sapiens) (UniProt Q96PY6); conditions: at 0.1 µM
# T5 sequence (whole entry): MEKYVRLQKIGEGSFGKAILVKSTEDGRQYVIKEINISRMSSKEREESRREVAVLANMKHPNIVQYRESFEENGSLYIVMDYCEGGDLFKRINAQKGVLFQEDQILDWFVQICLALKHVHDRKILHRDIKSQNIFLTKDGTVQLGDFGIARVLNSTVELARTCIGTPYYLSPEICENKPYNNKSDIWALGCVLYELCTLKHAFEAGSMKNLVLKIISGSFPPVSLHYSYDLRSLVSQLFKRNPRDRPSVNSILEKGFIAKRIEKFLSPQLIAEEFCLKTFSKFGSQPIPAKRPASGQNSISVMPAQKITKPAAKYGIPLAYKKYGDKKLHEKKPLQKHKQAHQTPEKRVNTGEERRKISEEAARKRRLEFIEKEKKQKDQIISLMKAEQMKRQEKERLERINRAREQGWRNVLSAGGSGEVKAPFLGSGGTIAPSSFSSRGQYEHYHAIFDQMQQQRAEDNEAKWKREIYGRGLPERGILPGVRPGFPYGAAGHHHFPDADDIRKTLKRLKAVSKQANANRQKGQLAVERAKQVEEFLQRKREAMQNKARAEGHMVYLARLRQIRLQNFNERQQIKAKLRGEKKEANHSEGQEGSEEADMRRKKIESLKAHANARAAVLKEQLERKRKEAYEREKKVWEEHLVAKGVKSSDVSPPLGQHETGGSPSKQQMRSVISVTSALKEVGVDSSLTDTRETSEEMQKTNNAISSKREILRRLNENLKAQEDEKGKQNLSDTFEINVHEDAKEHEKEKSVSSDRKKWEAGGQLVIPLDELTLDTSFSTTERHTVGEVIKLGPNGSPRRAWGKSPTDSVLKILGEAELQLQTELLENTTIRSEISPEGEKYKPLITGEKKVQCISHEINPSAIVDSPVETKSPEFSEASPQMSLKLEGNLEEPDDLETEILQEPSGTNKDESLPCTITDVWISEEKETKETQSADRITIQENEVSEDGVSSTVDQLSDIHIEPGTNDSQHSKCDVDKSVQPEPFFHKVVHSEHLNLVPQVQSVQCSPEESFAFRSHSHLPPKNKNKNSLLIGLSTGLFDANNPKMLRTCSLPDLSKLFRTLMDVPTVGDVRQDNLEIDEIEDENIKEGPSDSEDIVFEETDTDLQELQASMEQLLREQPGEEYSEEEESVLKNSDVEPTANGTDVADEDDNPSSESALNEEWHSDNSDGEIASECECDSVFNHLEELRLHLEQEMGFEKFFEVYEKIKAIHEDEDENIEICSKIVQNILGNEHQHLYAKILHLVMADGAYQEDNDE
# [12] = target: T5, Serine/threonine-protein kinase Nek1 (Homo sapiens); conditions: at 1 µM
# [13] = target: T6, Serine/threonine-protein kinase Nek2 (Homo sapiens) (UniProt P51955); conditions: at 0.1 µM
# T6 sequence (whole entry): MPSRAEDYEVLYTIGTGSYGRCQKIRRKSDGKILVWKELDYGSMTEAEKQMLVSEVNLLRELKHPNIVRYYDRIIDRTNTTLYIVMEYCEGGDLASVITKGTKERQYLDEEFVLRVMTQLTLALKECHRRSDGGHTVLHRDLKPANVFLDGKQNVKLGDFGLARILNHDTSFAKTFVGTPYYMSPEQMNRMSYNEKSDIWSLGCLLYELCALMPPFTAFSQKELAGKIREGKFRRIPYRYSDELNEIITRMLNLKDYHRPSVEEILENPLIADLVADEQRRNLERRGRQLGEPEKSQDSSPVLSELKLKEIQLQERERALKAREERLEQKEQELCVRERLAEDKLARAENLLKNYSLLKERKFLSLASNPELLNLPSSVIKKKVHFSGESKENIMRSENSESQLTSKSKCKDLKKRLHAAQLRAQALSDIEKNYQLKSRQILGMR
# [14] = target: T6, Serine/threonine-protein kinase Nek2 (Homo sapiens); conditions: at 1 µM
# [15] = target: Serine/threonine-protein kinase Nek6 (Homo sapiens) (UniProt Q9HC98); conditions: at 0.1 µM
# Chain of Serine/threonine-protein kinase Nek6 (Homo sapiens) (Q9HC98 whole entry): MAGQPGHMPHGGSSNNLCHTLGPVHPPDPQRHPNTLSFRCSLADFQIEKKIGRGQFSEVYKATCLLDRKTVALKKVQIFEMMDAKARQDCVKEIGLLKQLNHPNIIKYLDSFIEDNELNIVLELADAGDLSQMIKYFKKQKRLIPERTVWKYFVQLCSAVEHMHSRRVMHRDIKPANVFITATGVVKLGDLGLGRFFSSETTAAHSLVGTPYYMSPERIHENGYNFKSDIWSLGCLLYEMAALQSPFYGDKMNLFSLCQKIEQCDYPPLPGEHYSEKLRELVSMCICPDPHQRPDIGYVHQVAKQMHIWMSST
# [16] = target: Serine/threonine-protein kinase Nek6 (Homo sapiens) (UniProt Q9HC98); conditions: at 1 µM
# [17] = target: Serine/threonine-protein kinase Nek7 (Homo sapiens) (UniProt Q8TDX7); conditions: at 0.1 µM
# Chain of Serine/threonine-protein kinase Nek7 (Homo sapiens) (Q8TDX7 whole entry, looked up): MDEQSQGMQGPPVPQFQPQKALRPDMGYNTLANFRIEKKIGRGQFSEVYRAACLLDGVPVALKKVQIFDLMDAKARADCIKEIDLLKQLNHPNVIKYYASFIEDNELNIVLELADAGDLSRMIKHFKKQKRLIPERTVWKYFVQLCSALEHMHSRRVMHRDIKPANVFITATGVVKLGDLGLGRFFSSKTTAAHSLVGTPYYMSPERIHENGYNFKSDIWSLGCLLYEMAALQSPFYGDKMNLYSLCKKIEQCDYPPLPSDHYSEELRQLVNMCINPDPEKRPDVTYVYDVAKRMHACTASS
# [18] = target: Serine/threonine-protein kinase Nek7 (Homo sapiens) (UniProt Q8TDX7); conditions: at 1 µM
# [19] = target: T7, Serine/threonine-protein kinase Nek9 (Homo sapiens) (UniProt Q8TD19); conditions: at 0.1 µM;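 also: reported value is the mean percent inhibition of NEK9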
# T7 sequence (whole entry): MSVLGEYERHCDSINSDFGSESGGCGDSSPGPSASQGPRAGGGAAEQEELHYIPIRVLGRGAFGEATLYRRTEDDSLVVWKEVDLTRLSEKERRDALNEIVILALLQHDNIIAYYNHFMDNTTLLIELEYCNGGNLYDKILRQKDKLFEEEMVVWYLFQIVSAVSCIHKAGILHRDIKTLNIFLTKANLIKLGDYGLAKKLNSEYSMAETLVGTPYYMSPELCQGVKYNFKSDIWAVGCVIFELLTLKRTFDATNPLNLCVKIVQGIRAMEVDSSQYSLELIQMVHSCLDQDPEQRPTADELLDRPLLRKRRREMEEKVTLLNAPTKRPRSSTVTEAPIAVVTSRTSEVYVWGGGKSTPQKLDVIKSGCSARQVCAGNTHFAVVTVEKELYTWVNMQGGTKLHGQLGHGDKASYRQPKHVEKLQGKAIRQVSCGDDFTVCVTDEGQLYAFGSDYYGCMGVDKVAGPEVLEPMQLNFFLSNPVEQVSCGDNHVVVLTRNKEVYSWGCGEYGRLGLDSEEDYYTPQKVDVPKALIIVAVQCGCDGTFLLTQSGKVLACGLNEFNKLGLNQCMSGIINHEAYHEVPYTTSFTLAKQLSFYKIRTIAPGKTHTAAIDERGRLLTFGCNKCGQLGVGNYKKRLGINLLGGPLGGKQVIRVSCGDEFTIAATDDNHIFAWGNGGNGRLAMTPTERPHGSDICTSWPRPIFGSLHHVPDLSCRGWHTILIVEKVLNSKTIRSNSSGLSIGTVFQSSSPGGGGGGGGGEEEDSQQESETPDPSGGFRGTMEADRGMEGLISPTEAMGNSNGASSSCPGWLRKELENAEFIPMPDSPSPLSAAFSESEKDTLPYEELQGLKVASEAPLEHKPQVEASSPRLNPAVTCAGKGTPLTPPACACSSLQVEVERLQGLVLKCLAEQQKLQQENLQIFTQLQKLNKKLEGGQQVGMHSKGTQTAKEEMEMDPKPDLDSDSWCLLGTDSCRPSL
# Chain of Sphingosine kinase 1 (Homo sapiens) (Q9NYA1 whole entry): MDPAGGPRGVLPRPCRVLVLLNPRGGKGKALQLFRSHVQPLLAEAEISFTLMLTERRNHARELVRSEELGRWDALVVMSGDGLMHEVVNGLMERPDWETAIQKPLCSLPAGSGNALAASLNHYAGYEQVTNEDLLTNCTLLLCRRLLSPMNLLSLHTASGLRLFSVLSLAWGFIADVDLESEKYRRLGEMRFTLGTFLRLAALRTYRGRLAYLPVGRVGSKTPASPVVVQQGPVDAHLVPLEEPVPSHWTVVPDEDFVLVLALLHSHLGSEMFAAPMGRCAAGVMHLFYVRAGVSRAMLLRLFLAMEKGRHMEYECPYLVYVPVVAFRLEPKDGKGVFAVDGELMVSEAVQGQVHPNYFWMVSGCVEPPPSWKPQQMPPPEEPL
smiles,measurement,setting,value
Cn1cc(C=C2C(=O)Nc3cccnc32)c2ccccc21,inhibition,[1],8.29%
same,inhibition,[2],-4.3%
same,inhibition,[3],-0.04%
same,inhibition,[4],1.08%
same,inhibition,[5],6.39%
same,inhibition,[6],5.69%
same,inhibition,[7],-0.33%
same,inhibition,[8],2.27%
same,inhibition,[9],1.05%
same,inhibition,[10],3.13%
same,inhibition,[11],2.09%
same,inhibition,[12],1.05%
same,inhibition,[13],2.65%
same,inhibition,[14],2.9%
same,inhibition,[15],3.82%
same,inhibition,[16],-1.86%
same,inhibition,[17],3.8%
same,inhibition,[18],4.49%
same,inhibition,[19],2.88%
